According to PubChem BioAssay (NCI):
This is part of a sample that, as a whole, favours compounds with a hit. Of some 79,000 tested, about 15% had one in any assay. A number with no mark means an inactive call. No stated cut-off is given here; in the data, active means growth inhibition above about 70%; inactive means the rest.

test: NCI Yeast Anticancer Drug Screen. Data for the mlh1 rad18 strain (AID 175); conditions: S. cerevisiae mlh1 rad18 strain growth inhibition; at 50.0 µM; stronger effect = higher value
Outline: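 Yeast w/ defined DNA-repair lesions; compound exposure; growth vs vehicle controls → % inhibition.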

Row | Structure (SMILES) | growth inhibition [%]
1 | Cc1c(Cl)cccc1N=C=S | 8.7
2 | NNC(=O)CCCCl | -0.2
3 | O=C(O)CC1=CCCCC1 | 6.9
4 | CCOc1ccccc1NC(=O)CCl | 39.9
5 | CN(C)c1ccc(O)c2c1CC1CC3C(N(C)C)C(=O)C(C(N)=O)=C(O)C3(O)C(=O)C1=C2O (configuration not stated) | 32.9
6 | CCOC(=O)CNC | -10.9
7 | CN(C)CCOC(=O)Nc1ccc(Cc2ccc(NC(=O)OCCN(C)C)cc2)cc1 | 8.3
8 | NC(CCl)=NCC12CC3CC(CC(C3)C1)C2 | 56.9
9 | CC(C)(C)NCCC(O)c1cc(C(F)(F)F)nc2c(C(F)(F)F)cccc12 (configuration not stated) | 0.15
10 | OCc1cccnc1 | 5.75
11 | C/C(O)=C(/C=N/C(=S)Nc1ccccc1)C(=O)Nc1ccccc1C | 24.9
12 | CN1CCCN(C(c2ccccc2)c2ccc(Br)cc2)CC1 (configuration not stated) | 46
13 | CC(=O)NC(O)C(Cl)Cl (configuration not stated) | -14.2
14 | CCCCCC#CC(=O)O | 19.4
15 | COc1ccc(C(=O)C(=O)c2ccccc2)cc1 | 33.5
16 | OCCc1ccc(Cl)cc1 | 7.9
17 | NNc1ncnc2nc[nH]c12 | -19.4
18 | CCC(=O)C1C(=O)c2ccccc2C1=O | 20.4
19 | O=C(O)CCCCCNC(=O)OCc1ccccc1 | 9.3

Row | Structure (SMILES) | growth inhibition [%]
20 | C=C(OC(C)=O)c1ccccc1 | 0.05
21 | Clc1ncnc2nc[nH]c12 | -39.4
22 | C=CCN1CCCC1=O | 4.05
23 | CCCCCCCCCCCCCCCCCCSC(=N)N | 27.9
24 | NC(=S)N/N=C/c1ccc(OC(=O)COc2ccccc2)cn1 | 9.9
25 | Cn1c(=O)c2[nH]c(CCCCC(=O)O)nc2n(C)c1=O | 4.2
26 | COC1=C(OC)C(=O)C(SC/C=C(\C)CCCC(C)CCCC(C)CCCC(C)C)=CC1=O (configuration not stated) | -61.1
27 | C/C(=N\O)c1ccccn1 | 1.45
28 | O=C(O)Cc1cccc2ccccc12 | -0.55
29 | CC(=O)NC(CCC(=O)c1ccccc1)C(=O)O (configuration not stated) | 16
30 | C[n+]1c(/C=C\C=C\N2CCCCC2)sc2ccccc21 | 27.9
31 | Nc1nc(N)nc(N2CCCCC2)n1 | -19.9
32 | CCCC1OC(c2ccco2)OCC1CC (configuration not stated) | 27.1
33 | COC(=O)C1(CC(C)=O)NC(=S)NC(=O)C1C#N (configuration not stated) | -15.3
34 | CC(c1ccccc1)N(C)C (configuration not stated) | 1.6
35 | CCOC(OCC)C(=O)c1ccccc1 | 25.1
36 | Cc1cc(CC(=O)NCCO)n(CCO)c(=O)c1 | -2.9
37 | CCOC(=O)/C(O)=C(\C=N\C(=S)Nc1ccc(Cl)c(Cl)c1)C(=O)OCC | 50.6
